# Screening results (PubChem BioAssay)
# Sampled rows, rich in hits. Any-hit rate of the full collection: about 11%.
# JMJD2A Tudor inh = qHTS Assay for Inhibitors of JMJD2A-Tudor Domain. AlphaScreen JMJD2A-Tudor / H3K4me3 peptide binding. Lysine-specific demethylase 4A (Homo sapiens), O75164. Potency, µM (doses to about 114 µM), without a hit: top-dose activity change, negative = inhibition, usual class: inhibitors. AID 504339, 2011. actives 4.4% (n = 390,000); further: on the % scale 0 is the no-effect control and ±100 the full control effect; nearly all actives have a fitted effect of over 50% in size
# PLK1 PBD inh = qHTS for Inhibitors of PLK1-PDB (polo-like kinase 1 - polo-box domain): Primary Screen; Serine/threonine-protein kinase PLK1 (Homo sapiens), P53350; Plk1 PBD binding of FITC phosphopeptide, fluorescence polarization; Potency, µM, inactives show max response, negative = inhibition, usual class: inhibitors; actives 2.8% (n = 360,000); further: series mostly up to about 57 µM; on the % scale 0 is the no-effect control and ±100 the full control effect; nearly all actives have a fitted effect of over 65% in size
# G9a inh = qHTS Assay for Inhibitors of Histone Lysine Methyltransferase G9a; Histone-lysine N-methyltransferase EHMT2 (Homo sapiens), Q96KQ7; G9a H3K9 monomethylation, AlphaScreen, 2 h; Potency, µM (titrated, usually from 102 µM), for the others: at the highest dose activity, negative = inhibition, hits mostly inhibitors; actives 8.8% (n = 350,000); further: on the % scale 0 is the no-effect control and ±100 the full control effect; nearly all actives have a fitted effect of over 75% in size
#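 Using a bead-based AlphaScreen, monomethylated H3K9 product from 2 h room-temperature reactions (G9a 20 nM, peptide 500 nM, SAM 20 uM) was detected with 0.5 ug/mL rabbit anti-H3K9me1 antibody.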
# HP1b chromo inh = HTS for Inhibitors of HP1-beta Chromodomain Interactions with Methylated Histone Tails. Chromobox protein homolog 1 (Homo sapiens), P83916. AlphaScreen HP1-beta / biotin-H3K9me3 peptide binding. Potency, µM (highest dose often 114 µM), without a hit: at the top dose activity change, negative = inhibition, most hits filed as inhibitors. actives 0.56% (n = 390,000). AID 540317, 2011; further: nearly all actives have a fitted effect of over 70% in size
#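 Compound inhibition of the preformed complex between 50 nM HP1-beta and 50 nM biotinylated H3K9me3 peptide was read by AlphaScreen. Buffer was PBS pH 7.4 with 0.01% Tween-20. Incubations ran 30 min at room temperature, with 10 ug/mL donor/acceptor beads.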
# BAZ2B block = qHTS Assay for Inhibitors of BAZ2B | Potency, µM (highest dose often 114 µM), for the others: at the highest dose activity change, negative = inhibition, most hits filed as inhibitors | Bromodomain adjacent to zinc finger domain protein 2B (Homo sapiens), Q9UIF8 | actives 4.4% (n = 360,000) | AlphaScreen BAZ2B-H3K14Ac peptide displacement; further: on the % scale 0 is the no-effect control and ±100 the full control effect; nearly all actives have a fitted effect of over 60% in size
#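 AlphaScreen luminescence quantifies BAZ2B engagement of H3K14Ac peptide; the protein and biotinylated peptide are both at 50 nM final, buffer PBS pH 7.4 with 0.01% Tween-20, all steps at room temperature.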
# VDR inh = Inhibitors of the vitamin D receptor (VDR): qHTS; VDR-SRC2-3 peptide fluorescence polarization, 2 h; Vitamin D3 receptor (Homo sapiens), P11473; actives 0.93% (n = 400,000); Potency, µM, inactives show max response, negative = inhibition, actives largely listed as inhibitors; further: on the % scale 0 is the no-effect control and ±100 the full control effect
#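 Compounds are added to VDR with labelled SRC2-3 coactivator peptide and held 2 h at room temperature. Inhibition of the VDR–peptide interaction is then read as a change in fluorescence polarization.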
# Numbers without * were called inactive; ? = inconclusive; . = not tested or not shown; [ ] = another dose, or the depositor's remark. The call rests on the fitted dose curve; in most records, active means well fitted curve in the direction sought with a large enough effect; inconclusive means small, poorly fitted or top-dose-only effect, or another doubt; inactive means no such curve, though single readings can be large; an effect the other way counts as inactive or inconclusive. Potency means the concentration at half of the fitted maximal effect.
SMILES,JMJD2A Tudor inh,PLK1 PBD inh,G9a inh,HP1b chromo inh,BAZ2B block,VDR inh
CC(=O)C1(O)C(C)CC2C3CCC4CC(O)CCC4(C)C3=CCC21C (stereo not drawn),-9%,1%,-13%,18%,10%,-10%
CN(C)c1ccc(C(C(=O)NCC2CCCO2)N(C(=O)c2snc(C(N)=O)c2N)c2ccc3c(c2)OCO3)cc1 (stereo not drawn),?,-7%,40µM*,-7%[57 µM],?,-4%
O=C(c1nc(-c2ccc(Cl)cc2)n2c1CCCCC2)N1CCN(c2ccc(F)cc2)CC1,40µM*,.,?,?,40µM*,6%
Brc1ccc(CN2CCc3nc(N4CCN(c5ncccn5)CC4)ncc3C2)cc1,45µM*,.,?,-32%,50µM*,6%
CN1CCN(C(=O)c2ccc3c(=O)n(-c4ccc(F)cc4)c(=S)[nH]c3c2)CC1,10µM*,6%,?,43%,-19%,0%
COc1cc(/C=N/NS(=O)(=O)c2ccc(C(C)(C)C)cc2)cc([N+](=O)[O-])c1O,56µM*,?,18µM*,?,?,-20%
CCOC(=O)c1c(N2C(=O)Nc3cc(Cl)c(Cl)cc3N2O)sc2c1CCCCC2,79µM*,13µM*,.,?,?,?
NNC(=O)CSCc1ccc(Cl)cc1Cl,-5%,-17%,4%[59 µM],37%,-7%,?
CN(CC(=O)O)Cc1nc2ccccc2[nH]1,-71%,0%,1.3µM*,32%,20µM*,10%
Cc1ccc(NC(=O)CSc2ncccc2C(=O)Oc2ccccc2Cl)cc1Cl,-13%,.,?,32%,2%,17%
Cc1ccc(N2CCOCC2)c2c1C(=O)c1ccccc1C2=O,32µM*,-13%,3.5µM*,13µM*,14µM*,-3%
CCSc1cc(C2C(C(=O)OC)=C(C)NC3=C2C(=O)CCC3)c(C)o1 (stereo not drawn),?,-23%,7.1µM*,?,?,-14%
CCOc1ccc(CCNC(=O)Cn2ccc3cc(S(=O)(=O)N4CCCCCC4)ccc32)cc1,-8%,.,-23%[59 µM],30%,-19%,3%
COc1ccc(CNC(=O)Cn2ncc3c([nH]c4ccccc43)c2=O)cc1,5%,.,-2%[59 µM],20%,-1%,9%
CC(O)CNCCCOc1ccccc1OCc1ccccc1 (stereo not drawn),3.2µM*,-9%,13µM*,-32%,50µM*,8%
CCCNS(=O)(=O)c1ccc(CCC(=O)NCc2ccco2)cc1,?,30µM*,-39%[12.7 µM],-26%,-6%,-14%
O=[N+]([O-])c1cc(S(=O)(=O)N2CCCC2)ccc1N/N=C1/CCCc2ccccc21,?,-4%,4.5µM*,?,3.5µM*,-18%
CC(=O)C(Cc1ccccc1)NC(=O)CN1CCc2ccccc2C1 (stereo not drawn),-16%,-1%,23%,-2%,-14%,9%
CCn1nc(NS(=O)(=O)c2ccc([N+](=O)[O-])cc2)c2cc3cccc(C)c3nc21,?,-26%,18µM*,-23%,?,0%
COc1ccc(OC)c(NC(=O)c2cnc(N3CCCCC3)c3ccccc23)c1,-15%,.,-4%[59 µM],25%[57 µM],-19%,-1%
CCOc1cc(/C=C2\CCC/C(=C\c3cc(Cl)c(O)c(OCC)c3)C2=O)cc(Cl)c1O,-1%[11.4 µM],?,-7%[59 µM],-28%,-3%[57.1 µM],-6%
CC(=O)c1ccc(N2CCN(S(=O)(=O)c3c(C)nc4sc(C)cn4c3=O)CC2)cc1,-7%,.,-3%[59 µM],22%,-9%,-6%
CCCNC(=O)NCCc1c(C)[nH]c2ccccc12,-19%,-9%,0%,16%,0%,4%
CCCOc1ccc2c(CC)cc(=O)oc2c1C,25%,-11%,29%[59 µM],49%,44%,9%
NS(=O)(=O)c1cc2c(cc1C(F)(F)F)N[C@H](Cc1ccccc1)NS2(=O)=O,.,.,29%[21.5 µM],.,.,-15%
SMILES,JMJD2A Tudor inh,PLK1 PBD inh,G9a inh,HP1b chromo inh,BAZ2B block,VDR inh
CCOCCCNC(=O)c1cnc2sc(N3CCCCC3)nn2c1=O,-7%,.,0%[59 µM],-4%,-1%,8%
Cc1cc(NC(=O)COC(=O)C2CSC3(C)CCC(=O)N23)ccc1Br (stereo not drawn),-8%,-2%,.,32%,.,-15%
Cc1nnsc1C(=O)N1CCCC(N2CCN(c3ccc(F)cc3)CC2)C1 (stereo not drawn),-1%,2%,-6%,25%,-16%,-7%
Cc1ccc(NC(=O)c2c(C)oc3ccc(O)c(CN4CCCCC4)c23)c(C)c1,-17%,.,-40%[59 µM],3%,-7%,-5%
O=c1c2ccccc2[nH]c(=S)n1CCCN1CCOCC1,-24%,-3%,18µM*,31%,-33%,-12%
Cc1cccc(NS(=O)(=O)c2ccc3[nH]c(=O)oc3c2)c1C,-6%,-2%,.,31%,.,-17%
O=C(O)/C(=C/c1ccco1)NC(=O)c1ccccc1,?,-24%,45µM*,-3%,-30%,-12%
CC(NC(=O)c1cc(F)c(F)c(F)c1F)c1ccc(-n2ccnc2)cc1 (stereo not drawn),-7%,3%,33%,50%,-21%,10%
CN(C(=O)COC(=O)CSc1cc(Cl)ccc1Cl)c1c(N)n(Cc2ccccc2)c(=O)[nH]c1=O,-16%,-11%,7.1µM*,3%,7%,-15%
Cc1cccc(C(=O)Oc2ccccc2/C=N/Nc2ccc([N+](=O)[O-])cc2)c1,-10%,6%,-9%,7%,-21%,9%
CCCN1CCN(CCCNC(=O)c2cnn(-c3ccc(F)cc3)c2-n2cccc2)CC1,-14%,.,-3%[59 µM],9%,-5%,2%
CC(C)[C@H](NC(=O)c1ccccc1F)C(=O)OCC(=O)NC1CC1,-15%,11%,.,24%,.,11%
S=C1NCCc2ccc(Cl)cc2C1c1ccccc1 (stereo not drawn),?,-8%,-17%[59 µM],?,40µM*,-8%
Cc1ccc(S(=O)(=O)NN=C2CCc3ccccc32)cc1,.,-17%,.,.,.,.
O=C(CN1CCOCC1)Nc1ccc2c(c1)OCCO2,32µM*,0%,20µM*,?,50µM*,7%
CCOC(=O)C1=NNC(C(=O)c2ccccc2)C1c1ccc(C)cc1 (stereo not drawn),-20%,1%,-3%,20%,-21%,-18%
COc1ccccc1-n1nnnc1SCC(=O)Nc1oc(C)c2c(C)n[nH]c(=O)c12,-15%,-6%,11µM*,45%,-6%,-3%
C=C(C)CCC1(C)NC(=O)N(c2ccccc2)N1 (stereo not drawn),-2%,-1%,?,26%,-19%,10%
CCOC(=O)n1cnc2nc(N)nc(SC)c21,-13%,-9%,.,-8%,.,-16%
Cc1ccc(Cl)cc1N1CCN(C(=O)CN(c2ccccc2)S(=O)(=O)N(C)C)CC1,-12%[11.4 µM],-21%,-9%,6%,45µM*,10%
